Percent Effect data for nine molecules are collected here from ChEMBL document CHEMBL3988442, “University of Dundee, Small-Polar-MMV Screening Library” (2021).

For part of these data: Entries with a potency or affinity are not part of this list.

Common to all, as to parameters: scale not given: direction of the effect not stated beside the values
Test [1] has as its target Protein translocase subunit SecA (Escherichia coli (strain K12)) (UniProt P10408). Nature of the test: Assay to Identify E. coli SecA ATPase Inhibitors. It counts as functional. As to conditions: 30 µM.
Test [2] deals with T1, Ubiquitin-activating enzyme e1, putative (Leishmania donovani (strain BPK282A1)) (UniProt E9BSI1).
T1 sequence (whole entry): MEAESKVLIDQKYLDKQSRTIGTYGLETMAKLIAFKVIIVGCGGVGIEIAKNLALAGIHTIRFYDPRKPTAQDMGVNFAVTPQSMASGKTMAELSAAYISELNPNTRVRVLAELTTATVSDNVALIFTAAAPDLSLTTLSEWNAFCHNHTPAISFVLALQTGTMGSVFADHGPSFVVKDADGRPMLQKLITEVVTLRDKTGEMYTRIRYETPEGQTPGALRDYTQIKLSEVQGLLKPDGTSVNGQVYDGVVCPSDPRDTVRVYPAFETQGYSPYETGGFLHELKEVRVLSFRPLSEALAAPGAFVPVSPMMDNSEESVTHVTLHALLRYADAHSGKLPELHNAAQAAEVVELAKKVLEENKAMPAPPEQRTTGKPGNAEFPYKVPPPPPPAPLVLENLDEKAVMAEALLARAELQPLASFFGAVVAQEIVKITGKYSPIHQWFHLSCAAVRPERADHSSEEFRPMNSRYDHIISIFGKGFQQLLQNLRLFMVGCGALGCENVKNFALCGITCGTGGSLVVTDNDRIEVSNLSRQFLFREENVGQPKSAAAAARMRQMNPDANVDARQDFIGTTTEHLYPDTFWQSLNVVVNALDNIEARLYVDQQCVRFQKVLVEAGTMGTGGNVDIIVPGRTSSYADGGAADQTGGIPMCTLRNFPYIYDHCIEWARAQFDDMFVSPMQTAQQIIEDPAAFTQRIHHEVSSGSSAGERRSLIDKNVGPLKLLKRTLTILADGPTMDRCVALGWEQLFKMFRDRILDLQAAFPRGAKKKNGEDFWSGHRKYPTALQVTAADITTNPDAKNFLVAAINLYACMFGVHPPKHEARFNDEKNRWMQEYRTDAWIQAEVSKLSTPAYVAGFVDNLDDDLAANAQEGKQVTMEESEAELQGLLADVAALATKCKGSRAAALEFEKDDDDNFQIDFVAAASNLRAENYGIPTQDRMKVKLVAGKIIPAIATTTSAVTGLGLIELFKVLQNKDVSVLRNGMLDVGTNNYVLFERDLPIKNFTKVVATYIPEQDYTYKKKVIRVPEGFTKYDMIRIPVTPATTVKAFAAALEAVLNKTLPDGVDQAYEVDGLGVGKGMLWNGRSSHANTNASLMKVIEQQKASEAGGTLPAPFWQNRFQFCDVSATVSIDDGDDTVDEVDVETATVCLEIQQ
As to the kind of experiment: Leishmania donovani Ubiquitin Activating Enzyme (LdE1). The class given is functional. As to conditions: 30 µM.

Test [3] addresses AMP-activated protein kinase, AMPK (Homo sapiens) (UniProt P54646+O43741+P54619+Q9UGJ0+Q9Y478+Q13131+Q9UGI9). As to the kind of experiment: AMP-dependent Kinase enzyme assay. An in vitro enzyme assay that detects ADP turnover that is directly proportional to AMPK activity. This uses naive AMPK that is activated during the assay with MK-8722. The class given is functional. The note with it: 30 µM.

For test [4], the target named is Sialic acid-binding Ig-like lectin 9 (Homo sapiens) (UniProt Q9Y336). Nature of the test: Hs-Siglec9 ALPHAscreen SOP 20170721. As to conditions: 10 µM. (In general: In Alpha technology, singlet oxygen from a donor bead excites a nearby acceptor bead.)
Sialic acid-binding Ig-like lectin 9 (Homo sapiens), sequence (Q9Y336 whole entry): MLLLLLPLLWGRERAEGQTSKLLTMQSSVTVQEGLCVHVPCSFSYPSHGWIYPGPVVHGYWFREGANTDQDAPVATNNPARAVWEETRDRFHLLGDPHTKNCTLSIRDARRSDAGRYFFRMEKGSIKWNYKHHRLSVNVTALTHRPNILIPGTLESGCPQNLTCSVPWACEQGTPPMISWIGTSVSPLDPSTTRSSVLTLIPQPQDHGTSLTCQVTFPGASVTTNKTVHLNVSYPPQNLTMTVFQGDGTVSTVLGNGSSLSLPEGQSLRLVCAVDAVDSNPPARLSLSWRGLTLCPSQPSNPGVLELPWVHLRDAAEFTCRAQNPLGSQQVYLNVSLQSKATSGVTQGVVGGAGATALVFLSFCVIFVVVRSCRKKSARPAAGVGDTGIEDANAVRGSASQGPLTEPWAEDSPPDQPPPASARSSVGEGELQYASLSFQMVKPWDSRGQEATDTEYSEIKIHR
Test [5] concerns Trypanosoma cruzi. As to the kind of experiment: Trypanosoma cruzi phosphomannomutase and mannose-1-phosphate guanylyltransferase assay. It counts as functional. The note with it: 10 µM.
Test [6] has as its target T2, Arginase-2, mitochondrial (Homo sapiens) (UniProt P78540).
T2 sequence (whole entry): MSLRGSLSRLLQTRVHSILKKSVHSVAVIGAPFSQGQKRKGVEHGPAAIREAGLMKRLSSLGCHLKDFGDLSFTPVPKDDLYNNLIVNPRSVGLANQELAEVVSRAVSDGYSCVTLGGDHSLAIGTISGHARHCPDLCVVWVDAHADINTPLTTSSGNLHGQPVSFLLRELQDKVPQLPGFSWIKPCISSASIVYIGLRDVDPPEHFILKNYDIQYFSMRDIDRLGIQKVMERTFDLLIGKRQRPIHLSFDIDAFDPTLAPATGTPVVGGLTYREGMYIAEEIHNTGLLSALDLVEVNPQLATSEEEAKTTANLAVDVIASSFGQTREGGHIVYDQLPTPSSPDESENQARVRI
Nature of the test: in vitro enzyme assay to detect the production of urea directly proportional to the activity of Arginase II. Note: in the data most compounds retested in dose-response had high values. The class given is functional. As to conditions: 33.3 µM.

Test [7] has as its target T3, Proteasome subunit beta (Trypanosoma cruzi) (UniProt O96673).
T3 sequence (whole entry): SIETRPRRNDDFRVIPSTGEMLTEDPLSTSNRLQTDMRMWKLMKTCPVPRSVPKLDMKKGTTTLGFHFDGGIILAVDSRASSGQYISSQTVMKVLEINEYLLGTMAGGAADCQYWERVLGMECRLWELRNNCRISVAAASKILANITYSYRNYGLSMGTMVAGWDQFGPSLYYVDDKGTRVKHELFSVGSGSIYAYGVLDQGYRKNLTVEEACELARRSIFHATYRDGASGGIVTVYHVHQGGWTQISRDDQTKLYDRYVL
Nature of the test: Trypanosoma cruzi proteasome chymotrypsin-like activity (TcProtChymo) assay. Note: in the data most compounds retested in dose-response had high values. It counts as functional. As to conditions: 9.37 µM.

The species entered for test [8] is Homo sapiens. As to the kind of experiment: To identify inhibition of the IFN signalling (Jak-Stat) pathway via expression of an eGFP reporter gene under the control of an IFN-stimulated response element (ISRE) containing MxA promoter. It counts as functional. The note with it: 30 µM. In general terms: A reporter such as luciferase makes a cellular process visible.

The target of test [9] is T4, Tyrosyl-tRNA synthetase, putative (Trypanosoma cruzi (strain CL Brener)) (UniProt Q4DSP6).
T4 sequence (whole entry): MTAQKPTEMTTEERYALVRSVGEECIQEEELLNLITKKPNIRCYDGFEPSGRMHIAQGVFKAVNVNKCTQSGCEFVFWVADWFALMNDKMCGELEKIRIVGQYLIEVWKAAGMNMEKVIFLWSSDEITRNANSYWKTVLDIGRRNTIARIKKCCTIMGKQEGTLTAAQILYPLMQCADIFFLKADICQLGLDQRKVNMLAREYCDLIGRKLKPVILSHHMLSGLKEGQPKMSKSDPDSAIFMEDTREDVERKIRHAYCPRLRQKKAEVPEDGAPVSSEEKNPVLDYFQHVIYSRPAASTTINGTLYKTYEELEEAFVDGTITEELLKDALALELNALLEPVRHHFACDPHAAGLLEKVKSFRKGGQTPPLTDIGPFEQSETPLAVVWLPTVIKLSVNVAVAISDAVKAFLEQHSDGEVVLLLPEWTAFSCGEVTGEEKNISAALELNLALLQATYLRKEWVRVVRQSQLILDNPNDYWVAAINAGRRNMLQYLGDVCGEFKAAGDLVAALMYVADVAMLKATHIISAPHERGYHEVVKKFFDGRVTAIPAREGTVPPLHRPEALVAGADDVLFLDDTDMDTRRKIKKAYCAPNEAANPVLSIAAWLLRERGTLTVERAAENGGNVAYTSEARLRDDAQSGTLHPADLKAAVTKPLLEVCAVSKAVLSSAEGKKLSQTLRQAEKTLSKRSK
Nature of the test: Trypanosoma cruzi tyrosyl tRNA synthetase (TcYRS) _High Tyrosine SOP. Note: in the data most compounds retested in dose-response had high values. It counts as functional. The note with it: 30 µM.

Test [10] addresses T4, Tyrosyl-tRNA synthetase, putative (Trypanosoma cruzi (strain CL Brener)). As to the kind of experiment: Trypanosoma cruzi tyrosyl tRNA synthetase (TcYRS) SOP. As to conditions: 30 µM. The class given is functional.
In test [11] the target is Chromo domain-containing protein 1 (Saccharomyces cerevisiae (strain ATCC 204508 / S288c) (Baker's yeast)) (UniProt P32657). As to the kind of experiment: ScCHD-1 Enzyme Inhibition Assay. Note: in the data most compounds retested in dose-response had high values. It counts as functional. As to conditions: 30 µM.
Chromo domain-containing protein 1 (Saccharomyces cerevisiae (strain ATCC 204508 / S288c) (Baker's yeast)), sequence (P32657 whole entry, the tested form may be a part): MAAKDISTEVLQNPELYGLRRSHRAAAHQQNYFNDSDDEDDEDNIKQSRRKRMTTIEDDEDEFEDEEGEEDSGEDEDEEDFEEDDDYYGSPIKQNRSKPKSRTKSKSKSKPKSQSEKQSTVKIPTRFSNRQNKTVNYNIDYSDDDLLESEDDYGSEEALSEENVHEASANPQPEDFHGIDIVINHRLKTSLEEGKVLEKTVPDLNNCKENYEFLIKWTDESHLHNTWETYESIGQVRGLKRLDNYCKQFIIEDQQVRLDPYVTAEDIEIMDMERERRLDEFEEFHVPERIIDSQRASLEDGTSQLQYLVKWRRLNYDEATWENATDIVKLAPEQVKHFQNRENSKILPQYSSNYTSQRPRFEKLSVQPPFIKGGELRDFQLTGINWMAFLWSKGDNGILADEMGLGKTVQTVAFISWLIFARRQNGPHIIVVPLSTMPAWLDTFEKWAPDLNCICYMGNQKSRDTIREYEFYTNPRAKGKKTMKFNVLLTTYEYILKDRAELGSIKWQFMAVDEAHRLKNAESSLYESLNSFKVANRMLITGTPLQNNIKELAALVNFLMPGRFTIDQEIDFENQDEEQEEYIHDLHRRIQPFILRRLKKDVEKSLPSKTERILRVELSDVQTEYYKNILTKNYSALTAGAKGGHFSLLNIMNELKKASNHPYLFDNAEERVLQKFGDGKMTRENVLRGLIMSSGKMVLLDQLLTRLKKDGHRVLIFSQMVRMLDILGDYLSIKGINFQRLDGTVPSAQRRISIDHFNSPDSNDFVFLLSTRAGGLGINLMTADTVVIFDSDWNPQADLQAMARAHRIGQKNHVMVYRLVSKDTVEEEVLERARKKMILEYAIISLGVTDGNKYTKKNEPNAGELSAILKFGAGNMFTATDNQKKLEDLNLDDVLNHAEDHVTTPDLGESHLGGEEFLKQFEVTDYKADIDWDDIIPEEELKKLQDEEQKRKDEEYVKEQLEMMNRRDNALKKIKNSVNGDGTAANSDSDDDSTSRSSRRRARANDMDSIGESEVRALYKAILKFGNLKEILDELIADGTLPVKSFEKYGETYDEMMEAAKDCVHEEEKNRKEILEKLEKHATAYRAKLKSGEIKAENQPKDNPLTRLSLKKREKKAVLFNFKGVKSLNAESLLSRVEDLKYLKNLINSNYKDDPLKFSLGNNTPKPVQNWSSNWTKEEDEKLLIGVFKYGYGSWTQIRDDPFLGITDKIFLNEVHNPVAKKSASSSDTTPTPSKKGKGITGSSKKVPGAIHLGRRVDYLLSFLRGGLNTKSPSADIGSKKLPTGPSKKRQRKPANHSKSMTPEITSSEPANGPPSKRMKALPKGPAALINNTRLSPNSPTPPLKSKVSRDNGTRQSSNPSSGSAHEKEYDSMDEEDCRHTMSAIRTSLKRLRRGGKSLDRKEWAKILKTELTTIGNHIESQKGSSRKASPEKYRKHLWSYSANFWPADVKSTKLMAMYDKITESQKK

Protein translocase subunit SecA (Escherichia coli (strain K12)), sequence (P10408 whole entry): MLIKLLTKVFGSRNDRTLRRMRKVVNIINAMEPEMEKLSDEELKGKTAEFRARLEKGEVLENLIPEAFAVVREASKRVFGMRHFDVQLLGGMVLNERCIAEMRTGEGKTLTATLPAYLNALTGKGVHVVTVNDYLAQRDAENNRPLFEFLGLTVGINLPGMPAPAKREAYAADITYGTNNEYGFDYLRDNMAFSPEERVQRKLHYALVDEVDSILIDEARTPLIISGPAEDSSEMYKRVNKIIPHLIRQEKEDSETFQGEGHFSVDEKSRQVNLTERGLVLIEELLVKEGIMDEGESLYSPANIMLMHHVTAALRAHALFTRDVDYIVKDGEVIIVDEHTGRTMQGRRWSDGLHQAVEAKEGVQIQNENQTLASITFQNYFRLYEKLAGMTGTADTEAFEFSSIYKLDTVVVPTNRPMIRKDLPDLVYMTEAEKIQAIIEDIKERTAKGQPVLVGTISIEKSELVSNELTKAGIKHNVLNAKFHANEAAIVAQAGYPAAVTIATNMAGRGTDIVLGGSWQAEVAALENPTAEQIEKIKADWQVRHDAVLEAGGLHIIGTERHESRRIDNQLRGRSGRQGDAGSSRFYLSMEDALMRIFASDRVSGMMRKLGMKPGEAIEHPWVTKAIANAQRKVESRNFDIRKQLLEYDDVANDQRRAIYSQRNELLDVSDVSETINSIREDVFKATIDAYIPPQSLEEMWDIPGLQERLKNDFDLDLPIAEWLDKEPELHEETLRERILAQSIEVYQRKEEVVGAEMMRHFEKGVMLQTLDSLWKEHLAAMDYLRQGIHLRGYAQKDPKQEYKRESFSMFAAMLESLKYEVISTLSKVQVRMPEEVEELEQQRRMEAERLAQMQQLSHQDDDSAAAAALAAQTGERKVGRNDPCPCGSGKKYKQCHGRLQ

Take `O=C(NCc1ccco1)[C@@H]1CCO[C@@H]2CCN(c3ccncn3)C[C@H]21`: the Percent Effect in test [1] was 0.562%; in test [2], 2.67%; in [3], 2.84%; in [4], 5.63%; in test [5], -5.02%; in test [6] it was -56.5%. Moreover, the Percent Effect in [7] was 5.64%; in test [8], 3.81%; in test [9], 1.04%; in [10], -25%; in test [11], -8.67%.
Regarding `CC1(C(=O)N2CCOCC2)CN(Cc2ccccn2)CCO1` (centres undefined), the Percent Effect in test [1] is -7.59%; in [2] it was 1.35%; in test [3], -5.87%; in test [4], -5.46%; in [5], -4.35%; in test [6], -5.8%. The Percent Effect in test [7] is 9.52%; in [8], 24.2%; in test [9], 1.07%; in [10], -3.9%; in test [11] it was 6.62%.
`CCc1nccn1C1CCCN(C(=O)CCCNc2ncccn2)C1` (centres undefined): the Percent Effect was -4.28% in [1]; 3.8% in [2]; 4.55% in test [3]; 1.92% in test [4]; -2.77% in test [5]; 2.8% in test [6]. Also, the Percent Effect is 6% in [7]; 9.01% in [8]; 4.17% in [9]; 10.1% in test [10]; -14.2% in [11].
On to `CC(=O)N1CCCN(C(=O)c2cnc3n[nH]c(C)c3c2)CC1`, for which the Percent Effect in [1] is -1.9%; in test [2], 15.8%; in [3] it was -3.49%; in test [4], 5.52%; in [5] it was 3.08%; in test [6], 3.96%. The Percent Effect in test [7] is 2.45%; in [8] it was -3.15%; in test [9], 9.36%; in [10] it was 23.5%; in test [11], -9.47%.
For the molecule `CC(CN1CCOCC1)NC(=O)N(C)Cc1ccc(Cl)s1` (centres undefined), the Percent Effect was 0.481% in test [1]; 10.5% in test [2]; 2.51% in test [3]; -1.81% in [4]; -6.91% in test [5]; 0% in [6]. Besides, the Percent Effect was 13.3% in test [7]; 3.75% in [8]; 6.38% in test [9]; 13% in [10]; -2.62% in [11].
On to `COCCN(C)Cc1ccc(OC)c(OC(F)F)c1`, for which the Percent Effect in test [1] is -0.72%; in [2] it was 0%; in test [3] it was 2.88%; in test [4] it was 0.875%; in [5], -20.8%; in [6], 6.9%. Moreover, the Percent Effect in [7] was 0.499%; in test [8] it was -9.7%; in test [9], -1.07%; in test [10] it was -6.17%; in test [11], 2.42%.
Turning to `COc1cc(C)nc(N2CCN(C(=O)CCc3cscn3)CC2)n1`, the Percent Effect was 1.16% in [1]; 2.7% in test [2]; -1.3% in [3]; 0.273% in [4]; -6.95% in [5]; 1.91% in [6]. Further, the Percent Effect in test [7] is 11.4%; in test [8], 0.884%; in test [9], 5.82%; in test [10], 9.76%; in test [11] it was -3.75%.
For the molecule `Cc1ccc([C@]2(O)CC[C@H]3CN(Cc4cccc(Cl)c4Cl)C[C@H]32)nc1`, the Percent Effect in [1] is -2.93%; in test [2], 12.2%; in test [3] it was 12.6%; in test [4], -9.17%; in test [5], 1.98%; in test [6] it was -0.232%. Moreover, the Percent Effect is 17.8% in test [7]; 51.4% in test [8]; 9.68% in [9]; 16.9% in test [10]; -15.7% in test [11].
For the molecule `CN(Cc1ccc(F)cc1)C(=O)CN1CCOC(Cn2cncn2)C1` (centres undefined), the Percent Effect was 0.893% in test [1]; 17.7% in test [2]; -2.68% in test [3]; -5.85% in test [4]; -7.65% in [5]; -1.52% in test [6]. Moreover, the Percent Effect is 17.6% in [7]; 36% in test [8]; 1.48% in test [9]; 3.8% in test [10]; -4.1% in test [11].
